Assay results: PubChem BioAssay (NCI)
This is part of a sample that, as a whole, favours compounds with a hit. Of some 79,000 tested, about 15% had one in any assay. A number with no mark means an inactive call. Activity calls are given as the source filed them. No stated cut-off is given here; in the data, active means growth inhibition above about 70%; inactive means the rest.

Tests used:
[1] = NCI Yeast Anticancer Drug Screen. Data for the rad52 strain (AID 147);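 further: 0% = growth of vehicle-treated control cultures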; settings: S. cerevisiae rad52 mutant growth inhibition, active compounds read high
Procedure, shortened: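 Growth of repair-deficient yeast cells was compared between compound-treated and vehicle-treated cultures to give percent inhibition.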

[2] = NCI Yeast Anticancer Drug Screen. Data for the wt1 strain (AID 149);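 further: 0% = growth of vehicle-treated wt1 cultures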; settings: S. cerevisiae wt1 strain (SPY 50644) growth inhibition, active compounds read high
Procedure, shortened: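 Each compound is tested on wt1 yeast and the loss of growth versus vehicle gives the inhibition value.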

[3] = NCI Yeast Anticancer Drug Screen. Data for the rad50EPP+ strain (AID 151);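 further: 0% = growth of vehicle-treated control cultures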; settings: S. cerevisiae rad50 mutant strain, active compounds read high
Procedure, shortened: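 Measured: growth inhibition of rad50EPP+ yeast. Reference: vehicle-treated controls. Screen uses strains with defined genetic alterations in DNA damage repair or cell cycle control.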

[4] = NCI Yeast Anticancer Drug Screen. Data for the mgt1 strain (AID 153); settings: S. cerevisiae mgt1 mutant growth inhibition, active compounds read high
Procedure, shortened: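 Compounds were applied to mgt1 mutant yeast, and growth was then compared against vehicle-treated control cultures to give percent inhibition.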

[5] = NCI Yeast Anticancer Drug Screen. Data for the rad50 strain (AID 155);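 further: 0% = growth of vehicle-only cultures of the same strain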; settings: S. cerevisiae rad50 strain growth inhibition, active compounds read high
Procedure, shortened: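 Vehicle-treated cultures provide the reference for the growth inhibition reported for compound-exposed, repair-deficient yeast.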

[6] = NCI Yeast Anticancer Drug Screen. Data for the mec2-1 strain (AID 157); settings: S. cerevisiae mec2-1 strain, active compounds read high
Procedure, shortened: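 Compounds were applied to mec2-1 yeast cells. Their growth was then compared with that of vehicle-treated cultures to give growth inhibition.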

[7] = NCI Yeast Anticancer Drug Screen. Data for the rad14 strain (AID 159);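 further: 0% = growth of vehicle-treated control cultures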; settings: S. cerevisiae rad14 strain growth inhibition, active compounds read high
Procedure, shortened: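 Inhibition of growth is reported for a repair-deficient yeast mutant following compound treatment, calculated relative to cultures that received vehicle.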

[8] = NCI Yeast Anticancer Drug Screen. Data for the sgs1 mgt1 strain (AID 161);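 further: 0% = growth of cultures given vehicle only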; settings: S. cerevisiae sgs1 mgt1 strain, active compounds read high
Procedure, shortened: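 Yeast cells carrying a defined DNA-repair defect were exposed to test compounds. Growth inhibition was measured relative to vehicle-treated controls.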

[9] = NCI Yeast Anticancer Drug Screen. Data for the CLN2oe strain (AID 163);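 further: 0% = growth of vehicle-only control cultures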; settings: S. cerevisiae CLN2oe strain, active compounds read high
Procedure, shortened: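 Cells of an engineered yeast line with disturbed cell-cycle regulation are treated with compound. Inhibition of growth is then calculated relative to the vehicle-treated reference.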

[10] = NCI Yeast Anticancer Drug Screen. Data for the cln2 rad14 strain (AID 165);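 further: 0% = growth equal to vehicle treated cultures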; settings: S. cerevisiae cln2 rad14 strain, active compounds read high
Procedure, shortened: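 Strain: cln2 rad14 yeast, altered in cell cycle control and DNA damage repair. Read-out: growth inhibition vs vehicle.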

[11] = NCI Yeast Anticancer Drug Screen. Data for the bub3 strain (AID 167); settings: S. cerevisiae bub3 mutant strain, active compounds read high
Procedure, shortened: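 Mutant yeast screening strain plus compound; vehicle-treated cultures serve as the 0% inhibition reference.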

[12] = NCI Yeast Anticancer Drug Screen. Data for the wt2 strain (AID 169); settings: S. cerevisiae wt2 strain growth inhibition, active compounds read high
Procedure, shortened: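 Growth of compound-treated yeast is measured and expressed as inhibition relative to vehicle-only controls.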

[13] = NCI Yeast Anticancer Drug Screen. Data for the mlh1 strain (AID 171);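 further: 0% = growth of vehicle-treated control cultures of the same strain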; settings: S. cerevisiae mlh1 strain growth inhibition, active compounds read high
Procedure, shortened: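 Test agents were incubated with yeast bearing a defined DNA damage repair or cell cycle control alteration; values are growth inhibition normalised to vehicle-treated cultures.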

[14] = NCI Yeast Anticancer Drug Screen. Data for the sgs1 strain (AID 173);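 further: 0% = growth of vehicle-only control cultures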; settings: S. cerevisiae sgs1 mutant, active compounds read high
Procedure, shortened: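 Strain with an altered DNA repair or cell cycle pathway exposed to compound. Growth then measured. Value = inhibition versus vehicle control.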

[15] = NCI Yeast Anticancer Drug Screen. Data for the mlh1 rad18 strain (AID 175); settings: S. cerevisiae mlh1 rad18 strain growth inhibition, active compounds read high
Procedure, shortened: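 A repair-deficient yeast strain is exposed to test compound, and growth is scored relative to vehicle-treated controls.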

[16] = NCI Yeast Anticancer Drug Screen. Data for the rad18 strain (AID 177); settings: S. cerevisiae rad18 mutant growth inhibition, active compounds read high
Procedure, shortened: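 DNA-repair-defective yeast; compound treatment; growth inhibition scored against vehicle.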

[17] = at 5.0 µM (retest, dose inferred, filed as 0.5)
[18] = at 50.0 µM (retest, dose inferred, filed as 5.0)

## CSC1=NNC(SC)=NN1
[1]; at 1.2 µM
  growth inhibition: -13%
[1]; at 3.7 µM
  growth inhibition: -5%
[1]; at 11.0 µM
  growth inhibition: 3%
[1]; at 33.0 µM
  growth inhibition: 70% (active)
[1]; at 100.0 µM
  growth inhibition: 98% (active)
[2]; at 1.2 µM
  growth inhibition: -7%
[2]; at 3.7 µM
  growth inhibition: -9%
[2]; at 11.0 µM
  growth inhibition: -6%
[2]; at 33.0 µM
  growth inhibition: 51%
[2]; at 100.0 µM
  growth inhibition: 99% (active)
[3]; at 1.2 µM
  growth inhibition: -4%
[3]; at 3.7 µM
  growth inhibition: -9%
[3]; at 11.0 µM
  growth inhibition: 0%
[3]; at 33.0 µM
  growth inhibition: 55%
[3]; at 100.0 µM
  growth inhibition: 98% (active)
[4]; at 1.2 µM
  growth inhibition: 12%
[4]; at 3.7 µM
  growth inhibition: 14%
[4]; at 11.0 µM
  growth inhibition: 12%
[4]; at 33.0 µM
  growth inhibition: 83% (active)
[4]; at 100.0 µM
  growth inhibition: 99% (active)
[5]; at 1.2 µM
  growth inhibition: -4%
[5]; at 3.7 µM
  growth inhibition: 0%
[5]; [17]
  growth inhibition: 49%
[5]; at 11.0 µM
  growth inhibition: 15%
[5]; at 33.0 µM
  growth inhibition: 66%
[5]; [18]
  growth inhibition: 41%
[5]; at 50.0 µM
  growth inhibition: 59.9%
[5]; at 100.0 µM
  growth inhibition: 97% (active)
[6]; at 1.2 µM
  growth inhibition: -4%
[6]; at 3.7 µM
  growth inhibition: -22%
[6]; [17]
  growth inhibition: 44%
[6]; at 11.0 µM
  growth inhibition: 15%
[6]; at 33.0 µM
  growth inhibition: 89% (active)
[6]; [18]
  growth inhibition: 41%
[6]; at 50.0 µM
  growth inhibition: 44.4%
[6]; at 100.0 µM
  growth inhibition: 99% (active)
[7]; at 1.2 µM
  growth inhibition: -16%
[7]; at 3.7 µM
  growth inhibition: -4%
[7]; at 11.0 µM
  growth inhibition: 36%
[7]; at 33.0 µM
  growth inhibition: 87% (active)
[7]; at 100.0 µM
  growth inhibition: 98% (active)
[8]; [17]
  growth inhibition: -1%
[8]; [18]
  growth inhibition: 100% (active)
[8]; at 50.0 µM
  growth inhibition: 58.5%
[9]; at 1.2 µM
  growth inhibition: -8%
[9]; at 3.7 µM
  growth inhibition: 17%
[9]; at 11.0 µM
  growth inhibition: 15%
[9]; at 33.0 µM
  growth inhibition: 46%
[9]; at 100.0 µM
  growth inhibition: 99% (active)
[10]; [17]
  growth inhibition: 61%
[10]; [18]
  growth inhibition: 99% (active)
[10]; at 50.0 µM
  growth inhibition: 30.9%
[11]; at 1.2 µM
  growth inhibition: -12%
[11]; at 3.7 µM
  growth inhibition: 6%
[11]; [17]
  growth inhibition: 45%
[11]; at 11.0 µM
  growth inhibition: 54%
[11]; at 33.0 µM
  growth inhibition: 89% (active)
[11]; [18]
  growth inhibition: 99% (active)
[11]; at 50.0 µM
  growth inhibition: 68.8%
[11]; at 100.0 µM
  growth inhibition: 99% (active)
[12]; at 1.2 µM
  growth inhibition: -2%
[12]; at 3.7 µM
  growth inhibition: 1%
[12]; at 11.0 µM
  growth inhibition: 4%
[12]; at 33.0 µM
  growth inhibition: 61%
[12]; at 100.0 µM
  growth inhibition: 99% (active)
[13]; at 1.2 µM
  growth inhibition: -3%
[13]; at 3.7 µM
  growth inhibition: 17%
[13]; at 11.0 µM
  growth inhibition: 20%
[13]; at 33.0 µM
  growth inhibition: 62%
[13]; at 100.0 µM
  growth inhibition: 98% (active)
[14]; at 1.2 µM
  growth inhibition: -5%
[14]; at 3.7 µM
  growth inhibition: -11%
[14]; at 11.0 µM
  growth inhibition: 8%
[14]; at 33.0 µM
  growth inhibition: 75% (active)
[14]; at 100.0 µM
  growth inhibition: 98% (active)
[15]; [17]
  growth inhibition: 44%
[15]; [18]
  growth inhibition: 35%
[15]; at 50.0 µM
  growth inhibition: 39.4%
[16]; at 1.2 µM
  growth inhibition: 4%
[16]; at 3.7 µM
  growth inhibition: 13%
[16]; at 11.0 µM
  growth inhibition: 60%
[16]; at 33.0 µM
  growth inhibition: 93% (active)
[16]; at 100.0 µM
  growth inhibition: 98% (active)

## O=C(Nc1ccccc1)C(=O)C(C(=O)c1ccccc1)C(c1ccccc1)c1ccccc1 (stereo unspecified)
[1]; at 1.2 µM
  growth inhibition: 8%
[1]; at 3.7 µM
  growth inhibition: 10%
[1]; at 11.0 µM
  growth inhibition: 15%
[1]; at 33.0 µM
  growth inhibition: 23%
[1]; at 100.0 µM
  growth inhibition: 36%
[2]; at 1.2 µM
  growth inhibition: 3%
[2]; at 3.7 µM
  growth inhibition: 5%
[2]; at 11.0 µM
  growth inhibition: 4%
[2]; at 33.0 µM
  growth inhibition: 10%
[2]; at 100.0 µM
  growth inhibition: 28%
[3]; at 1.2 µM
  growth inhibition: 0%
[3]; at 3.7 µM
  growth inhibition: 0%
[3]; at 11.0 µM
  growth inhibition: 1%
[3]; at 33.0 µM
  growth inhibition: 2%
[3]; at 100.0 µM
  growth inhibition: -1%
[4]; at 1.2 µM
  growth inhibition: 2%
[4]; at 3.7 µM
  growth inhibition: 1%
[4]; at 11.0 µM
  growth inhibition: 5%
[4]; at 33.0 µM
  growth inhibition: 8%
[4]; at 100.0 µM
  growth inhibition: 42%
[5]; at 1.2 µM
  growth inhibition: 1%
[5]; at 3.7 µM
  growth inhibition: -6%
[5]; [17]
  growth inhibition: 11%
[5]; at 11.0 µM
  growth inhibition: -3%
[5]; at 33.0 µM
  growth inhibition: 26%
[5]; [18]
  growth inhibition: 86% (active)
[5]; at 50.0 µM
  growth inhibition: 82.5% (active)
[5]; at 100.0 µM
  growth inhibition: 37%
[6]; at 1.2 µM
  growth inhibition: 8%
[6]; at 3.7 µM
  growth inhibition: 7%
[6]; [17]
  growth inhibition: -11%
[6]; at 11.0 µM
  growth inhibition: 10%
[6]; at 33.0 µM
  growth inhibition: 22%
[6]; [18]
  growth inhibition: 78% (active)
[6]; at 50.0 µM
  growth inhibition: 15.9%
[6]; at 100.0 µM
  growth inhibition: 35%
[7]; at 1.2 µM
  growth inhibition: 3%
[7]; at 3.7 µM
  growth inhibition: 0%
[7]; at 11.0 µM
  growth inhibition: 5%
[7]; at 33.0 µM
  growth inhibition: 18%
[7]; at 100.0 µM
  growth inhibition: 36%
[8]; [17]
  growth inhibition: -5%
[8]; [18]
  growth inhibition: 20%
[8]; at 50.0 µM
  growth inhibition: 29.4%
[9]; at 1.2 µM
  growth inhibition: 5%
[9]; at 3.7 µM
  growth inhibition: 2%
[9]; at 11.0 µM
  growth inhibition: 6%
[9]; at 33.0 µM
  growth inhibition: 24%
[9]; at 100.0 µM
  growth inhibition: 39%
[10]; [17]
  growth inhibition: 5%
[10]; [18]
  growth inhibition: 53%
[10]; at 50.0 µM
  growth inhibition: 41.2%
[11]; at 1.2 µM
  growth inhibition: 2%
[11]; at 3.7 µM
  growth inhibition: 0%
[11]; [17]
  growth inhibition: -2%
[11]; at 11.0 µM
  growth inhibition: 3%
[11]; at 33.0 µM
  growth inhibition: 9%
[11]; [18]
  growth inhibition: 33%
[11]; at 50.0 µM
  growth inhibition: 58.3%
[11]; at 100.0 µM
  growth inhibition: 18%
[12]; at 1.2 µM
  growth inhibition: 1%
[12]; at 3.7 µM
  growth inhibition: 2%
[12]; at 11.0 µM
  growth inhibition: 2%
[12]; at 33.0 µM
  growth inhibition: 12%
[12]; at 100.0 µM
  growth inhibition: 43%
[13]; at 1.2 µM
  growth inhibition: 3%
[13]; at 3.7 µM
  growth inhibition: 2%
[13]; at 11.0 µM
  growth inhibition: 3%
[13]; at 33.0 µM
  growth inhibition: 16%
[13]; at 100.0 µM
  growth inhibition: 31%
[14]; at 1.2 µM
  growth inhibition: 2%
[14]; at 3.7 µM
  growth inhibition: 3%
[14]; at 11.0 µM
  growth inhibition: 3%
[14]; at 33.0 µM
  growth inhibition: 32%
[14]; at 100.0 µM
  growth inhibition: 56%
[15]; [17]
  growth inhibition: -13%
[15]; [18]
  growth inhibition: 74% (active)
[15]; at 50.0 µM
  growth inhibition: 79.8% (active)
[16]; at 1.2 µM
  growth inhibition: 7%
[16]; at 3.7 µM
  growth inhibition: 10%
[16]; at 11.0 µM
  growth inhibition: 22%
[16]; at 33.0 µM
  growth inhibition: 41%
[16]; at 100.0 µM
  growth inhibition: 47%
